An excerpt weighted towards active compounds, which were near 7.4% of everything screened.
Rab9 prom act – activators of Rab9 promoter; Huh7 Rab9 promoter-luciferase reporter, luminescence, 24 h; Potency, µM (series often up to 9.22 µM), actives largely listed as activators; actives 2.8% (n = 320,000); AID 485297; also: nearly all actives have a fitted effect of over 60% in size
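Quantitative HTS format; Huh7 Rab9-luciferase reporter cells (1500/well) receive compound 2 h post-plating, incubate 24 h at 37 °C, then get luciferase reagent for 10 min before luminescence reading.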
ELG1 genotoxic – induces genotoxicity in HEK293T cells with luciferase-tagged ELG1; HEK293T ELG1-luciferase reporter, luminescence, 16 h; Potency, µM (top dose mostly 46 µM), hits mostly activators; actives 1.3% (n = 330,000); AID 504466; also: nearly all actives have a fitted effect of over 60% in size
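Quantitative HTS format in 1536-well plates. HEK293T ELG1-luciferase reporter cells receive test compound and are incubated 16 hr at 37 °C, 5% CO2; ONE-Glo added, 30 min room temperature, then luminescence read.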
SMN2 splice enh – SMN2 splice variant enhancement. HEK293 SMN2-luciferase splicing reporter, luminescence, 30-36 h. Potency, µM (top dose mostly 46.1 µM), actives largely listed as activators. actives 2.8% (n = 210,000). AID 1458; also: nearly all actives have a fitted effect of over 55% in size
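HEK293 cells carry an SMN2 […]–luciferase reporter in which exon 7 inclusion puts luciferase in frame. Cells were plated 10-12 h before compound addition, then incubated 30-36 h at 37C. ONE-Glo luminescence was read; sodium butyrate at 4.5 mM final served as control.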
p53 reactivation – re-activators of mutant p53; H1299 p53-A138V BP100-luciferase reporter, luminescence, 24 h; Potency, µM (titrated, usually from 92.2 µM), actives largely listed as activators; actives 0.063% (n = 320,000); AID 504706; also: nearly all actives have a fitted effect of over 45% in size
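p53-null H1299 cells stably carrying temperature-sensitive p53-A138V and a BP100-luciferase reporter were pinned with compounds (4-point, 1:5 series) and held 24 hrs at 37 deg C. Luminescence was read 10 min after detection reagent.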
FLuc modulator – counter-screen for miR-21 project: firefly luciferase inhibitors or activators; P08659; purified FLuc, Km substrates, luminescence inhibition; Potency, µM (highest dose often 57.5 µM), usual class: inhibitors; actives 6.9% (n = 360,000); also: nearly all actives have a fitted effect of over 55% in size
Target sequence (P08659 whole entry, looked up): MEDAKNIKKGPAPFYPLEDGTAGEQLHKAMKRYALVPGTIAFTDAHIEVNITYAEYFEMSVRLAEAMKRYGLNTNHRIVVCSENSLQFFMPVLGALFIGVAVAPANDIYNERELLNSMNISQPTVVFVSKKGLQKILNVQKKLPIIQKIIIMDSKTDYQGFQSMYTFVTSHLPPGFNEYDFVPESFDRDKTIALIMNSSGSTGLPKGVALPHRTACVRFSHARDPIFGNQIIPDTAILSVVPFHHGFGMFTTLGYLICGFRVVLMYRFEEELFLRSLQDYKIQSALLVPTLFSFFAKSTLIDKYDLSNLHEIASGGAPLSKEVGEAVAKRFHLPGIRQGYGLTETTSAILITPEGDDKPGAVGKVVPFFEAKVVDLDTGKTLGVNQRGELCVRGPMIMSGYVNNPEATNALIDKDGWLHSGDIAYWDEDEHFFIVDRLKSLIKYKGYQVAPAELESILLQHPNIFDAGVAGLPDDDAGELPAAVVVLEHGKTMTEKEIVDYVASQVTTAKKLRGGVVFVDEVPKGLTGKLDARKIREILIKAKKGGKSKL
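Biochemical qHTS of compounds, final roughly 60 µM downward over six points, against 10 nM purified firefly luciferase using Km concentrations of substrates (10 uM D-luciferin, 10 uM ATP) in Tris acetate pH 7.5 buffer; luminescence output.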
NPC1 promoter act – NPC1 promoter activation | Huh7 NPC1 promoter luciferase reporter, 24 h | Potency, µM (top dose mostly 9.22 µM), most hits filed as activators | actives 2.4% (n = 320,000); also: nearly all actives have a fitted effect of over 60% in size
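Luminescence read-out of NPC1 promoter-driven luciferase in stably transfected Huh7 cells; compounds delivered in DMSO and left 24 h at 37C, 5% CO2, qHTS titration format.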
A number is an active result; - = inactive; ? = inconclusive; . = no result shown; [ ] = dose if it differs, or a comment. Calls follow the shape of the dose curve; as a rule, active = well fitted curve in the direction sought with a large enough effect; inconclusive = small, poorly fitted or top-dose-only effect, or another doubt; inactive = no such curve, though single readings can be large; an effect the other way counts as inactive or inconclusive.

SMILES	Rab9 prom act	ELG1 genotoxic	SMN2 splice enh	p53 reactivation	FLuc modulator	NPC1 promoter act
O=C(Cc1ccccc1)O/N=C1\CCCc2ccccc21	-	-	-	-	15µM	-
Cc1nc2cc(-c3cccc(F)c3)nn2c(C)c1CCC(=O)NC(C)CCc1ccco1 (stereo not given)	-	-	-	-	15.1µM	-
COc1ccc2c(c1OC)C(=O)N(c1cccc(C(F)(F)F)c1)C2	4.5µM	?	13µM	?	5.4µM	?
COc1cccc(C(=O)Cn2c(=N)n(C)c3ccccc32)c1	?	0.37µM	1.3µM	-	1.2µM	0.56µM
O=C(O)c1cc(-c2ccccc2)n[nH]1	-	-	-	-	-	-
NC(=O)[C@H]1CC2(CC(c3cccc(NC(=O)COc4ccc(Cl)cc4)c3)=NO2)CN1C(=O)[C@H]1CCC(=O)N1 (stereo not given in full)	-	-	.	-	12µM	-
C=CCOC(=O)c1sc(NC(=O)c2ccc(OC)cc2)nc1C	-	?	?	-	?	-
COc1ccc(C(=O)COC(=O)c2n[nH]c3ccccc23)c(OC)c1	3.55µM	-	.	-	6.01µM	3.16µM
COc1ccc(CC(=O)Nc2nnc(C(C)C)s2)cc1	-	-	.	-	-	-
OCCN(CCO)c1ncnc2nc[nH]c12	.	.	-[9.22 µM]	.	.	.
CCCCNC(=S)Nc1ccc(SC(F)F)cc1	-	-	-	-	16.9µM	-
Cn1c(=O)n(C)c2cc(N3CCOCC3)c(NS(=O)(=O)c3ccc(Cl)cc3)cc21	.	.	-	.	-	.
NC(=O)c1ccsc1NC(=O)COC(=O)/C=C/c1ccccc1[N+](=O)[O-]	.	-	.	-	.	.
CNc1nc(-c2ccccc2)[n+](-c2ccc(C)cc2)s1	-	-	.	-	6.7µM	-
CCCCOc1ccc(C(=O)Nc2nc3c(s2)CC(C)CC3)cc1 (stereo not given)	.	.	.	.	-	.
Oc1ccc(-c2cn3ccccc3n2)cc1	2.8µM	?	.	-	5.4µM	2.2µM
CCOC(=O)c1cnc2c(C)c(C)ccc2c1Nc1ccc(S(=O)(=O)Nc2ncccn2)cc1	-	-	?	-	19µM	-
COc1ccc(C(=O)N/N=C(/C)c2cccc(NC(=O)C(F)(F)F)c2)cc1	?	?	10µM	?	11µM	3.5µM
CSc1ccccc1C(=O)Nc1cc2c(cc1C(=O)O)OCCCO2	-	-	.	-	?	-
CCCC(=O)Nc1cccc(NC(=O)c2ccc(C)c([N+](=O)[O-])c2)c1	-	-	.	-	?	-
Cc1nn(-c2ccccc2)c(Cl)c1/C=N/O	-	-	?	-	?	-
COc1ccc(/C=N/NC(=O)CCn2nnc3ccccc32)cc1	-	-	.	-	13µM	-
Cc1ccc(S(=O)(=O)Nc2ccc3nc(-c4cccc(Cl)c4)oc3c2)cc1	.	.	.	.	-	.
C=CCN1C(=O)/C(=C\c2cccc(OC(=O)c3ccco3)c2)SC1=S	-	-	.	-	-	-
Cc1cccc(N2CCN(S(=O)(=O)c3ccc(-c4cnc(C5CC5)o4)cc3)CC2)c1C	.	.	.	.	-	.
SMILES	Rab9 prom act	ELG1 genotoxic	SMN2 splice enh	p53 reactivation	FLuc modulator	NPC1 promoter act
CC1CCN(c2ccc(NC(=O)c3ccc(Br)o3)cc2)CC1	1µM	1.46µM	.	?	1.9µM	1µM
COc1ccc(/C(O)=C/c2nc3ccccc3n(-c3ccccc3)c2=O)cc1	-	-	-	-	7.6µM	-
COc1ccc(C)cc1NC(=O)c1cc(S(=O)(=O)N2CCc3ccccc3C2)ccc1F	.	.	.	.	-	.
O=C1/C(=C/c2ccccc2)Oc2cc(OC(=O)N3CCOCC3)ccc21	-	-	?	-	13.5µM	?
CC(C)CCn1cnc2c(oc3nc4c(cc32)CCCC4)c1=O	0.447µM	?	.	-	1.69µM	0.501µM
Cc1cc(NC(=O)C2CCN(C(=O)c3ccco3)CC2)ccc1Br	-	?	.	-	-	-
CCN1C(=O)[C@@H]2[C@H](C1=O)[C@@H]1C[C@H]3C(=O)N(CC)C(=O)[C@H]3[C@@H]3C1=C(C(=O)N1C(=O)O/C(=N\CC4CC4)[C@]31C)[C@@H]2C	.	.	-	.	.	.
CCOC(=O)c1ccc(NC(=O)N2CCc3ccccc32)cc1	1.78µM	8.2µM	15.8µM	?	1.9µM	1.78µM
